Consider 27 compounds from PubChem BioAssay AID504909 (Southern Research Specialized Biocontainment Screening …, 2011).

Results with a measured potency or affinity are listed apart. Activity calls are given as the source filed them. No rule for the calls is given here.

The nature of the assay: Vero cell cytotoxicity, dose response, cytotoxicity control for M. tuberculosis growth inhibitor project, Vero cells, purified and synthesized compounds, set 5 (AID 504909). The settings on record: series mostly up to 100 µM.
On to `CCOC1OC(=O)C(Cl)=C1Nc1ccccc1C` (configuration not stated), for which the compound was classed as inactive.
Take `Cc1nc(SCc2ccccc2Cl)[nH]c(=O)c1C`: the compound was classed as inactive.
Under `Cc1nc(SCC(=O)NC2CCCCC2)[nH]c(=O)c1C` stands “inactive”.
With `Cc1cccc(/C=C/C(=O)c2ccc([N+](=O)[O-])o2)c1`, the call was inactive.
In the case of `CCCc1cc(C(N)=S)ccn1`, the result was inactive.
Regarding `CCOC(=O)CSc1nc(C)c(C)c(=O)[nH]1`, the result was inactive.
`COC(=O)C(C)Oc1ccc(Cc2ncc(C(F)(F)F)cc2Cl)cc1` (configuration not stated): the result was inactive.
The entry for `CNC(=O)CSc1nc2ccccc2c(=O)[nH]1` is “inactive”; for `CC1CCN(C(=O)C2CCN(c3nnc(-n4cccc4)s3)CC2)CC1` it is “inactive”.
`CC(Sc1nc2ccccc2c(=O)[nH]1)C(=O)NC1CCCCC1` (configuration not stated): the result was inactive.
In the case of `CN1CCC(NC(=O)CSc2nc3ccccc3c(=O)[nH]2)CC1`, the outcome was inactive.
For the compound `Cc1[nH]c(=S)[nH]c(=O)c1C`, the compound was called inactive.
As for `Cc1c[nH]c(=S)[nH]c1=O`, the call was inactive.
Under `O=C(CSc1nc2ccccc2c(=O)[nH]1)N1CCOCC1` stands “inactive”; under `COc1c(N2CCNC(C)C2)c(F)cc2c(=O)c(C(=O)O)cn(C3CC3)c12` (configuration not stated), “inactive”.
On to `Nc1cc(=O)[nH]c(SCC(=O)NC2CCCCC2)n1`, for which the compound was called inactive.
Turning to `Cn1c(SCC(=O)NC2CCCCC2)nc2ccccc2c1=O`, the result was inactive.
For the compound `CC1CCN(C(=O)CSc2nc3ccccc3c(=O)[nH]2)CC1`, the result was inactive.
Under `O=C(CSc1nc2c(c(=O)[nH]1)CCC2)NC1CCCCC1` stands “inactive”.
On to `NC(=O)CSc1nc2ccccc2c(=O)[nH]1`, for which the call was inactive.
The entry for `NC[C@H]1O[C@H](O[C@H]2[C@H](O)[C@@H](O[C@H]3O[C@H](CO)[C@@H](O)[C@H](N)[C@H]3O)[C@H](N)C[C@@H]2N)[C@H](O)[C@@H](O)[C@@H]1O` is “inactive”; for `Cc1cnc(SCC(=O)NC2CCCCC2)[nH]c1=O` it is “inactive”.
The entry for `Cc1nc(SCC(N)=O)[nH]c(=O)c1C` is “inactive”; for `CC(C)NC(=O)CSc1nc2ccccc2c(=O)[nH]1` it is “inactive”; for `Cc1cc(=O)[nH]c(SCC(=O)NC2CCCCC2)n1` it is “inactive”.
In the case of `O=C(CSc1nc2ccccc2c(=O)[nH]1)NC1CCCCC1`, the compound was classed as inactive.
Take `O=C(CSc1nc2ccccc2c(=O)[nH]1)NCc1ccc(Cl)cc1`: the compound was classed as inactive.
